Compound activity from PubChem.
M1 ag: human M1 muscarinic receptor agonists, primary screen, Fluo-8 calcium fluorescence, CHO-K1 cells, HTS; Muscarinic acetylcholine receptor M1 (Homo sapiens), P11229; activation, % at 3 µM; actives 0.33% (n = 360,000); AID 588814, 2011; CHO-K1 hM1, agonist mode; 0% DMSO, 100% acetylcholine EC100;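 active means activation above the run's mean compound activation plus 3 SD, cut at about 16% in these data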;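 further: peak over basal fluorescence ratio within a 140 s kinetic read after compound addition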
Target sequence (P11229 whole entry, looked up): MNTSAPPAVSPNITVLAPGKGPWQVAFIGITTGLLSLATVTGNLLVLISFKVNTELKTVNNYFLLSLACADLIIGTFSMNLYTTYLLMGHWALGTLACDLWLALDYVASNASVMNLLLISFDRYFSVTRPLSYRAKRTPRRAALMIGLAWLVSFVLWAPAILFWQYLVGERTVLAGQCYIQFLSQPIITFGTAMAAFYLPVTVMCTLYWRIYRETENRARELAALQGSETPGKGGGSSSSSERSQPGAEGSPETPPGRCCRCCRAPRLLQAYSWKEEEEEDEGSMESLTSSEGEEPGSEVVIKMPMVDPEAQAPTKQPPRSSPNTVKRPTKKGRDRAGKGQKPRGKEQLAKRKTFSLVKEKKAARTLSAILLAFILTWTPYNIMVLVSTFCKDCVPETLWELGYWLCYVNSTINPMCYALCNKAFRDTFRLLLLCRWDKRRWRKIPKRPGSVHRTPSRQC
M1 PAM parental: nonselective calcium activators in parental CHO-K1 cells, primary screen, counter-screen for M1 PAM project, cell-based, Fluo-8 calcium fluorescence, full deck, 1536-well; actives 0.02% (n = 360,000); activation, % at 3 µM; ATP EC20; 0% at ATP EC20, 100% at ATP max;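 active means activation above the run cutoff, the mean activation of all test compounds plus 3 SD, cut at about 40% in these data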;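 further: peak over basal fluorescence ratio in a 140 s read after ATP addition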
CHRM1 antagonist: human M1 muscarinic receptor antagonists, primary screen, CHO-K1 cells, Fluo-8 calcium fluorescence, 1536-well. CHO-K1 hM1, ACh EC80 antagonist. actives 1.3% (n = 360,000). inhibition, % at 3 µM. Muscarinic acetylcholine receptor M1 (Homo sapiens), P11229;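 active means percent inhibition above its own plate's cutoff, namely the mean of that plate's compound wells plus 3 SD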;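 further: peak over basal fluorescence ratio during 140 s after agonist addition; 0% = ACh EC80 plus DMSO and 100% = DMSO alone without agonist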
CHO-K1 Ca antag: M1 antagonist counterscreen hit in parental CHO-K1 cells. AID 602250. ATP-induced calcium, Fluo-8 fluorescence. inhibition, % at 3 µM. actives 0.6% (n = 360,000);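 active means inhibition above a per-plate cutoff, the plate's mean sample inhibition plus 3 SD, cut at about 24% in these data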;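 further: 0% = DMSO plus EC80 ATP and 100% = DMSO alone without ATP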
CHO-K1 Ca ag: counter-screen for M1 agonists: effect in parental CHO-K1 cells; actives 0.48% (n = 360,000); Fluo-8 calcium fluorescence; scaled to maximal ATP response, vehicle zero; activation, % at 3 µM; in the data active means activation above about 15%;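 further: untransfected CHO-K1 host cells lacking M1 receptor as counterscreen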
CHRM1 PAM: human M1 muscarinic receptor positive allosteric modulators, primary screen, CHO-K1 cells, Fluo-8 calcium fluorescence, 1536-well | Muscarinic acetylcholine receptor M1 (Homo sapiens), P11229 | CHO-K1 hM1, ACh EC20; 0% = ACh EC20, 100% = maximal ACh | activation, % at 3 µM | actives 0.088% (n = 360,000) | AID 588819, 2011; in the data active means activation above about 19%, passing the limit was not always enough
The depositor's hits bear a star. Sampled rows, rich in hits. Any-hit rate of the full collection: about 2.4%.

Screening Cc1ccc(OCCN2C(=O)C(=O)c3cc(C)ccc32)cc1 returned M1 ag 0, M1 PAM parental 11, CHRM1 antagonist -2, CHO-K1 Ca antag -4, CHO-K1 Ca ag 2 and CHRM1 PAM 1.
`CCCCC(CC)C(=O)Nc1ncc([N+](=O)[O-])s1` (stereo unspecified) gave M1 ag -3, M1 PAM parental -3, CHRM1 antagonist 49*, CHO-K1 Ca antag 26*, CHO-K1 Ca ag 8 and CHRM1 PAM -23.
`CC(=NOC(=O)c1ccc(I)cc1)c1nccs1` gave M1 ag -3, M1 PAM parental 0, CHRM1 antagonist -8, CHO-K1 Ca antag 5, CHO-K1 Ca ag 0 and CHRM1 PAM 1.
For Cc1ccc(-c2c3c(=O)n(C)c(=O)n(C)c3cn2Cc2ccccc2)cc1 the results were M1 ag -6, M1 PAM parental 19, CHRM1 antagonist -8, CHO-K1 Ca antag -5, CHO-K1 Ca ag 4 and CHRM1 PAM 10.
Screening O=C(O)c1cccc([N+](=O)[O-])c1C(=O)Nc1cccc2ccccc12 returned M1 ag -2, M1 PAM parental -23, CHRM1 antagonist 4, CHO-K1 Ca antag 24*, CHO-K1 Ca ag -1 and CHRM1 PAM -1.
For O=C(Nc1ccc(Cl)cc1)c1ccc(OCC2CCCO2)cc1 (stereo unspecified) the results were M1 ag -3, M1 PAM parental 2, CHRM1 antagonist 10, CHO-K1 Ca antag 9, CHO-K1 Ca ag 26* and CHRM1 PAM -1.
CCCc1cc(=O)oc2c(CN3CCCC3)c(O)c(Cl)cc12 was read as M1 ag -2, M1 PAM parental -9, CHRM1 antagonist -2, CHO-K1 Ca antag 29*, CHO-K1 Ca ag 0 and CHRM1 PAM 1.
Screening Nc1c(C(=O)NCC2CCCO2)c2nc3ccccc3nc2n1-c1ccccc1 (stereo unspecified) returned M1 ag 3, M1 PAM parental 7, CHRM1 antagonist 28*, CHO-K1 Ca antag 0, CHO-K1 Ca ag 5 and CHRM1 PAM -16.
CCOc1ccc(OCC)c(Nc2cc(C)nc3nc(C)nn23)c1 was read as M1 ag 1, M1 PAM parental -11, CHRM1 antagonist -13, CHO-K1 Ca antag 34*, CHO-K1 Ca ag 0 and CHRM1 PAM 10.
Screening COc1cc(/C=N/Nc2nc(Nc3ccccc3)nc(-n3nc(C)cc3C)n2)cc(OC)c1OC returned M1 ag -5, M1 PAM parental 7, CHRM1 antagonist 26*, CHO-K1 Ca antag 6, CHO-K1 Ca ag 5 and CHRM1 PAM -18.
`Cn1c(=O)n(-c2cccc(Cl)c2)c(=O)c2c3c(sc21)COC(C)(C)C3` gave M1 ag 1, M1 PAM parental -7, CHRM1 antagonist -7, CHO-K1 Ca antag 30*, CHO-K1 Ca ag -1 and CHRM1 PAM 11.
`COc1nccnc1NS(=O)(=O)c1ccc(NC(=O)c2ccc(F)cc2)cc1` gave M1 ag 0, M1 PAM parental 22, CHRM1 antagonist -23, CHO-K1 Ca antag -5, CHO-K1 Ca ag 1 and CHRM1 PAM 29*.
`Cc1ccccc1NC(=O)/C=C1\SC(=O)NC1=O` gave M1 ag -3, M1 PAM parental 15, CHRM1 antagonist -13, CHO-K1 Ca antag -10, CHO-K1 Ca ag 0 and CHRM1 PAM 12.
For COc1cc(NC(=O)COC(=O)Cc2ccsc2)cc(OC)c1 the results were M1 ag 1, M1 PAM parental -1, CHRM1 antagonist 3, CHO-K1 Ca antag 2, CHO-K1 Ca ag 0 and CHRM1 PAM 5.
Screening COCCN(C(=O)c1ccco1)C(C(=O)NC1CCCC1)c1cccs1 (stereo unspecified) returned M1 ag -3, M1 PAM parental -6, CHRM1 antagonist -2, CHO-K1 Ca antag 25*, CHO-K1 Ca ag 0 and CHRM1 PAM 3.
Screening O=C(CSc1nc2ncccc2[nH]1)Nc1ccccc1-c1ccccc1 returned M1 ag -1, M1 PAM parental -12, CHRM1 antagonist 11, CHO-K1 Ca antag -2, CHO-K1 Ca ag 2 and CHRM1 PAM -1.
Screening O=C(CCc1nc(-c2ccc(Cl)cc2)no1)NC1CCCCC1 returned M1 ag 1, M1 PAM parental 2, CHRM1 antagonist 1, CHO-K1 Ca antag 5, CHO-K1 Ca ag 17* and CHRM1 PAM -2.
CCCCOc1ccc(C(O)C(CN2CCCCC2)c2ccccc2)cc1 (stereo unspecified) was read as M1 ag -14, M1 PAM parental 1, CHRM1 antagonist 35*, CHO-K1 Ca antag 13, CHO-K1 Ca ag 0 and CHRM1 PAM -31.
`COc1ccc(OC)c(C=C2CCc3ccccc3C2=O)c1` gave M1 ag -11, M1 PAM parental 3, CHRM1 antagonist 0, CHO-K1 Ca antag -1, CHO-K1 Ca ag 0 and CHRM1 PAM 4.
c1cc(-c2cc3nc(NC4CCCCC4)ccn3n2)ccc1OCCN1CCOCC1 was read as M1 ag 1, M1 PAM parental 6, CHRM1 antagonist 14, CHO-K1 Ca antag 3, CHO-K1 Ca ag 7 and CHRM1 PAM -10.
CCn1c2ccc(C)cc2c2nnc(SCCN3CCCCC3)nc21 was read as M1 ag -11, M1 PAM parental -6, CHRM1 antagonist 37*, CHO-K1 Ca antag -7, CHO-K1 Ca ag 0 and CHRM1 PAM -20.
Screening Cc1cccc(C(=O)OC(C)C(=O)Nc2ccc(S(=O)(=O)N3CCCC3)cc2)c1O (stereo unspecified) returned M1 ag -5, M1 PAM parental -15, CHRM1 antagonist 29*, CHO-K1 Ca antag 18, CHO-K1 Ca ag 3 and CHRM1 PAM -16.
